Data reported in the supplement of paper PMC8975748.
Counter-ions that a name gives are not always drawn.

system: Saccharomyces cerevisiae BY4741 SeMeCo community; assay: z-score of subpopulation abundance vs DMSO median, subpopulation auxotrophic for HUM; higher = larger share of this subpopulation than in DMSO controls; settings: 10 µM; 24 h; SM minimal medium; subpopulation (auxotrophy): HUM
Description: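 Fluorescent four-plasmid SeMeCo (self-establishing metabolically cooperating S. cerevisiae BY4741 community; plasmids pH-mRuby2, pL-mWasabi, pU-eCFP, pM-TagRFP657) was grown 24 h in minimal SM medium with each Selleck FDA-approved drug at 10 µM in 384-well plates. Cells were fixed and imaged by high-content confocal microscopy. For each auxotrophic subpopulation (and the prototroph), a z-score gives the deviation from the DMSO vehicle-control population median.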

Structure (SMILES) | z-score of subpopulation abundance
CCN(CC)CCOC(=O)C(O)(c1ccccc1)c1ccccc1 [Benactyzine hydrochloride] | 0.98
CCOC(=O)Nc1ccc(NCc2ccc(F)cc2)cc1N [Retigabine] | -0.05
C[C@@H]1O[C@@H](O[C@H]2C[C@@H](O)[C@]3(CO)[C@H]4[C@H](O)C[C@]5(C)[C@@H](C6=CC(=O)OC6)CC[C@]5(O)[C@@H]4CC[C@]3(O)C2)[C@H](O)[C@H](O)[C@H]1O [Ouabain] | -0.49
CN1C(=O)COc2c(C(=O)NC3CN4CCC3CC4)cc(Cl)cc21 (stereo not given) [Azasetron HCl] | 0.35
CC[C@@H](C(N)=O)N1CCCC1=O [Levetiracetam] | -0.12
CC(C)(O)C(Cl)(Cl)Cl [Chlorobutanol] | -0.45
Nc1nc(N)nc(NC2CC2)n1 [Cyromazine] | -0.23
CN1[C@@H]2CC[C@H]1C[C@@H](OC(=O)C(CO)c1ccccc1)C2 (stereo not given in full) [Atropine sulfate monohydrate] | -0.27
O=c1[nH]c2ccccc2n1CCCN1CCC(n2c(=O)[nH]c3cc(Cl)ccc32)CC1 [Domperidone] | 0.44
CC(NC(C)(C)C)C(=O)c1cccc(Cl)c1 (stereo not given) [Amfebutamone (Bupropion) HCl] | -0.74
C[C@H]1O[C@H](O[C@H]2[C@H](O)[C@@H](O)[C@@H](O)[C@H](O)[C@@H]2O)[C@@H](N)C[C@@H]1NC(=N)C(=O)O [Kasugamycin hydrochloride] | -0.14
CN(C)[C@@H]1C(=O)C(C(N)=O)=C(O)[C@@]2(O)C(=O)C3=C(O)c4c(O)cccc4[C@@](C)(O)[C@H]3[C@H](O)[C@@H]12 [Oxytetracycline Dihydrate] | -0.79
CN(C)[C@@H]1C(=O)C(C(N)=O)=C(O)[C@@]2(O)C(=O)C3=C(O)c4c(O)cccc4[C@@](C)(O)[C@H]3[C@H](O)[C@@H]12 [Oxytetracycline (Terramycin)] | -0.11
CC[C@H]1[C@@H]2C[C@H]3[C@@H]4N(C)c5ccccc5[C@]45C[C@@H]([C@@H]2[C@H]5O)N3[C@@H]1O [Ajmaline] | -0.48
CCC1=C[C@H]2CN3CCc4c([nH]c5ccccc45)[C@](C(=O)OC)(C2)[C@H]13 [Catharanthine] | 0.29
COc1ccc2c(c1)[C@]13CCCC[C@@H]1[C@H](C2)N(C)CC3 [Dextromethorphan hydrobromide hydrate] | 0.2
CCN(C)C(=O)Oc1cccc([C@H](C)N(C)C)c1 [Rivastigmine Tartrate] | -0.85
CN1c2ccccc2C(NCCCCCCC(=O)O)c2ccc(Cl)cc2S1(=O)=O (stereo not given) [Tianeptine sodium] | -0.16
CCCCCCCCCCCCCCCC[n+]1ccccc1 [Cetylpyridinium Chloride] | 20.2
C=C(C)[C@H]1Cc2c(ccc3c2O[C@@H]2COc4cc(OC)c(OC)cc4[C@@H]2C3=O)O1 [Rotenone (Barbasco)] | 0.94

Structure (SMILES) | z-score of subpopulation abundance
COC(=O)C1=CCCN(C)C1 [Arecoline HBr] | -0.03
COc1ccc(C(CN(C)C)C2(O)CCCCC2)cc1 (stereo not given) [Venlafaxine] | 0.51
CCN(C)C(=O)Oc1cccc([C@H](C)N(C)C)c1 [Rivastigmine] | 0.66
CC[C@H]1CN2CC[C@]3(C(=O)Nc4ccccc43)[C@@H]2C[C@@H]1/C(=C\OC)C(=O)OC [Rhynchophylline] | 0.73
C=CCN1C[C@H](C(=O)N(CCCN(C)C)C(=O)NCC)C[C@@H]2c3cccc4[nH]cc(c34)C[C@H]21 [Cabergoline] | -0.37
C[CH2][Hg][S]c1ccccc1C(=O)[O-].[Na+] [Thimerosal] | 14.9
N[C@@H]1C[C@H]1c1ccccc1 [Tranylcypromine (2-PCPA) HCl] | -0.57
C=C[C@H]1CN2CC[C@H]1C[C@H]2[C@H](O)c1ccnc2ccccc12 [Cinchonidine] | 0.48
C[N+](C)(C)CCCCCCCCCC[N+](C)(C)C [Decamethonium Bromide] | 0.18
CN[C@@H]1[C@@H](O)[C@@H](O[C@@H]2[C@@H](O)[C@H](O[C@H]3O[C@H]([C@@H](C)O)[C@@H](O)[C@H](O)[C@H]3N)[C@@H](N)C[C@H]2N)OC[C@]1(C)O [Geneticin (G418 Sulfate)] | -0.88
CN(C)C(=O)Oc1cccc([N+](C)(C)C)c1 [Neostigmine Bromide] | -0.37
CN1[C@@H]2C[C@@H](OC(=O)[C@H](CO)c3ccccc3)C[C@H]1[C@@H]1O[C@@H]12 [Scopolamine HBr] | -0.97
Oc1cccc2cccnc12 [8-Hydroxyquinoline] | -0.54
NCC(O)c1ccc(O)cc1 (racemic) [(+,-)-Octopamine HCl] | -0.21
CN1[C@@H]2CC[C@H]1C[C@@H](OC(=O)[C@H](CO)c1ccccc1)C2 [Hyoscyamine] | -0.99
CC(C)=CCOc1c2occc2cc2ccc(=O)oc12 [Imperatorin] | -1.03
C[N+]12CCC(CC1)C(OC(=O)C(O)(c1ccccc1)c1ccccc1)C2 (stereo not given) [Clidinium Bromide] | -0.01
O=[N+]([O-])C(Br)(CO)CO [Bronopol] | -0.53
C=CN1CCCC1=O.II [Povidone iodine] | 1.77
COc1ccc2[nH]cc(CCN)c2c1 [5-Methoxytryptamine] | 0.46
